Article PMC7862700, “An all-to-all approach to the identification of sequence-specific readers for epigenetic DNA modifications on cytosine”

How the values were obtained:
Assay in all cases: DAPPL (digital affinity profiling via proximity ligation, sequencing); 10 mM Tris-HCl pH 7.5, 50 mM NaCl, 1 mM DTT, 4% glycerol, room temperature, 30 min; GST-TFs on glutathione beads, 16-mer random dsDNA library, 0.1% formaldehyde crosslink after washing; high values mean tight binding
FEV = target: T1, FEV (Homo sapiens, UniProt Q99581 1-238); conditions: protein: recombinant; tags: N-terminal GST; dsDNA, one strand shown
T1 sequence: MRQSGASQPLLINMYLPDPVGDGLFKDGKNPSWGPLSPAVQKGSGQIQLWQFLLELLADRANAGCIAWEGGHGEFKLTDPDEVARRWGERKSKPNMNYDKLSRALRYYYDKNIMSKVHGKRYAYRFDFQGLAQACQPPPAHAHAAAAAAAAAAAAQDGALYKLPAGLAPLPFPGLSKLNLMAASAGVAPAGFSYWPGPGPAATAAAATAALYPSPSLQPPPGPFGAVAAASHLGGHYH
Method in brief: (§1)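 Beads coated with glutathione captured GST-fused human transcription factors that had been expressed in yeast, and the factors were then given DNA barcodes and pooled with a tag-only sample. The pools were incubated with 200 nmole of a random double-stranded 16-mer DNA library in Tris/NaCl/DTT/glycerol buffer for 30 min at room temperature, washed, crosslinked with 0.1% formaldehyde and proximity-ligated with BsaI/T4 ligase at 37 °C for 1 h. PCR amplification and Illumina NextSeq500 sequencing came last. Binding signal is each hexamer's read frequency for a factor divided by its frequency for the tag-only sample.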

ETV5 = ETV5 (Homo sapiens, UniProt P41161 1-510); conditions: protein: recombinant; tags: N-terminal GST; dsDNA, one strand shown
ETV5, sequence (P41161 whole entry): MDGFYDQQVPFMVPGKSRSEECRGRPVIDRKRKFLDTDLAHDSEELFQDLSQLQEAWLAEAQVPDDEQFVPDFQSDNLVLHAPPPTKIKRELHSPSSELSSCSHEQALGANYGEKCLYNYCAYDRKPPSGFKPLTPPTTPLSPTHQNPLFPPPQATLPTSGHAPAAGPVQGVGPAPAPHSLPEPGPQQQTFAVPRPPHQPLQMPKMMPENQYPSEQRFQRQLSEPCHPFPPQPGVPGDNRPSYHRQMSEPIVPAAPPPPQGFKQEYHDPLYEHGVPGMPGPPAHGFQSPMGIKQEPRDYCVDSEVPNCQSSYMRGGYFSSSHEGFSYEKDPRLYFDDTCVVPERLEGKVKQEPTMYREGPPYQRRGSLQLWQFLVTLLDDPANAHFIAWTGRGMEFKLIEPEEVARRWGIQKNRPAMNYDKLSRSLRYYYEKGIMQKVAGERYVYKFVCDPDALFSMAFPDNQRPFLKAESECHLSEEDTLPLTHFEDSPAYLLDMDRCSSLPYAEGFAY
Method in brief: as §1

HSF1 = HSF1 (Homo sapiens, UniProt Q00613 1-529); conditions: protein: recombinant; tags: N-terminal GST; chain copies: 3; dsDNA, one strand shown
HSF1, sequence (Q00613 whole entry): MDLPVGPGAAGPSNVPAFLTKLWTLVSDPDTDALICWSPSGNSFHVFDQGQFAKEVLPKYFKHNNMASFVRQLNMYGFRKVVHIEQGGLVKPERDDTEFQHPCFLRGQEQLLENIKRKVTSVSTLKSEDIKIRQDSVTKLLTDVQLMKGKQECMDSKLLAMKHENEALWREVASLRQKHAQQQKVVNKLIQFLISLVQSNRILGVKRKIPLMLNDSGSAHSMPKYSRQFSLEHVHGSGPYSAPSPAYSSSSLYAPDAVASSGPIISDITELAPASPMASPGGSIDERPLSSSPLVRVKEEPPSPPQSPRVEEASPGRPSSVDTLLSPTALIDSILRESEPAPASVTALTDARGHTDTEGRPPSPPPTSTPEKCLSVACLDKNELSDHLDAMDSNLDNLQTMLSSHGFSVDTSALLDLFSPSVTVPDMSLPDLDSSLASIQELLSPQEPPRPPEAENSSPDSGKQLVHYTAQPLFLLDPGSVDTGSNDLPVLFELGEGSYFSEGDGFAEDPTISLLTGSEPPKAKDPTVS
Method in brief: as §1

SPIC = target: T2, SPIC (Homo sapiens, UniProt Q8N5J4 1-248); conditions: protein: recombinant; tags: N-terminal GST; dsDNA, one strand shown
T2 sequence: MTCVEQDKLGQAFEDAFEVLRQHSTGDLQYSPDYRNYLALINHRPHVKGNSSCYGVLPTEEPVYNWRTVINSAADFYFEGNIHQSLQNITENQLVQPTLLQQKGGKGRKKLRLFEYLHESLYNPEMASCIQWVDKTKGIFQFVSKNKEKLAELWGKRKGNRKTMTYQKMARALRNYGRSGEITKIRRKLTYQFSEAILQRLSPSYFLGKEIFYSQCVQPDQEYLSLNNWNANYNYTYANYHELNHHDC
Method in brief: as §1

ELF4 = ELF4 (Homo sapiens, UniProt Q99607 1-663); conditions: protein: recombinant; tags: N-terminal GST; dsDNA, one strand shown
ELF4, sequence (Q99607 whole entry): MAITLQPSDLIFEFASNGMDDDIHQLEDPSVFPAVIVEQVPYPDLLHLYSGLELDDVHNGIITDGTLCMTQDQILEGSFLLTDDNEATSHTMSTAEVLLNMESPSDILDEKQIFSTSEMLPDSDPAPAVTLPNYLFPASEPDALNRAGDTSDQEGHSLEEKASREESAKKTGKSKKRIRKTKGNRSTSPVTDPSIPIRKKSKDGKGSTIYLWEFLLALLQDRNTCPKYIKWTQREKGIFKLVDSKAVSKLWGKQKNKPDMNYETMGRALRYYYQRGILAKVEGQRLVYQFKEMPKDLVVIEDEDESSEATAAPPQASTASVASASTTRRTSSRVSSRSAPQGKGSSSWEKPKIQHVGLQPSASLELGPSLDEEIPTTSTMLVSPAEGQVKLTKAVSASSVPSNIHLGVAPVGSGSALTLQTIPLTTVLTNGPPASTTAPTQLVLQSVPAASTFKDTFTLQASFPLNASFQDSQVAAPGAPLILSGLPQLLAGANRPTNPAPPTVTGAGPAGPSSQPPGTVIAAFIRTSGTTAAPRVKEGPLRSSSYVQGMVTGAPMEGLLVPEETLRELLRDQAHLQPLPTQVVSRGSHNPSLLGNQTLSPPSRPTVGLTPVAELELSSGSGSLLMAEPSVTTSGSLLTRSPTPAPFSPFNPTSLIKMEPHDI
Method in brief: as §1

ELK4 = target: T3, ELK4 (Homo sapiens, UniProt P28324-2 1-405); conditions: protein: recombinant; tags: N-terminal GST; dsDNA, one strand shown
T3 sequence: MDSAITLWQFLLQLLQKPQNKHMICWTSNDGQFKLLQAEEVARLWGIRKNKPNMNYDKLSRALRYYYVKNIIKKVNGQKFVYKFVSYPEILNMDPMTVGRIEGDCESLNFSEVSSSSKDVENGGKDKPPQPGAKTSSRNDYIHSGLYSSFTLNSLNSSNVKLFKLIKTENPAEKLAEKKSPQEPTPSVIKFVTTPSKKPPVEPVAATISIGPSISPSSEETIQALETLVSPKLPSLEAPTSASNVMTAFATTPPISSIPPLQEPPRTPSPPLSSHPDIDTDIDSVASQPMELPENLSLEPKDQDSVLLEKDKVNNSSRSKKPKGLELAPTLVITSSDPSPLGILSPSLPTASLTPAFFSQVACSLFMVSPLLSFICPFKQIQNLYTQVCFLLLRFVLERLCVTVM
Method in brief: as §1

ETV2 = target: T4, ETV2 (Homo sapiens, UniProt O00321 1-342); conditions: protein: recombinant; tags: N-terminal GST; dsDNA, one strand shown
T4 sequence: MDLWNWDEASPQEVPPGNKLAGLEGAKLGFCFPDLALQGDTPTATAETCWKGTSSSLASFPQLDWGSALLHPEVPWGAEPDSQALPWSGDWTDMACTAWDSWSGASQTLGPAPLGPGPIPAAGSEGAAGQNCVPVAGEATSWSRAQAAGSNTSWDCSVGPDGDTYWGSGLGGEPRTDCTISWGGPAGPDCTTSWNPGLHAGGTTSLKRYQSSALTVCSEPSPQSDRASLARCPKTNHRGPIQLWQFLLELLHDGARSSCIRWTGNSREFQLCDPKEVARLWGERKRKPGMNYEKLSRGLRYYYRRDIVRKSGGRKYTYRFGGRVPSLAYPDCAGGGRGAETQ
Method in brief: as §1

ELF3 = target: T5, ELF3 (Homo sapiens, UniProt P78545 1-371); conditions: protein: recombinant; tags: N-terminal GST; dsDNA, one strand shown
T5 sequence: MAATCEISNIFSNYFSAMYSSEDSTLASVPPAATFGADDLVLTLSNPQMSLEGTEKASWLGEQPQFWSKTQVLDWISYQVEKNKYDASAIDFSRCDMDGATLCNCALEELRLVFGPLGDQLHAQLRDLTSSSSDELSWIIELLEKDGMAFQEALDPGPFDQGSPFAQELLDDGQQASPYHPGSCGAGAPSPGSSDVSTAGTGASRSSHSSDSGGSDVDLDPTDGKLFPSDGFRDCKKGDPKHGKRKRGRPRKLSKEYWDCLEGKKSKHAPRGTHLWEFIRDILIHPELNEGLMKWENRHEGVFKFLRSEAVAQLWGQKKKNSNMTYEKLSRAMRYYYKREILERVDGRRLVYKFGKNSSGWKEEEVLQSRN
Method in brief: as §1

CRX = CRX (Homo sapiens, UniProt O43186 1-299); conditions: protein: recombinant; tags: N-terminal GST; dsDNA, one strand shown
CRX, sequence (O43186 whole entry): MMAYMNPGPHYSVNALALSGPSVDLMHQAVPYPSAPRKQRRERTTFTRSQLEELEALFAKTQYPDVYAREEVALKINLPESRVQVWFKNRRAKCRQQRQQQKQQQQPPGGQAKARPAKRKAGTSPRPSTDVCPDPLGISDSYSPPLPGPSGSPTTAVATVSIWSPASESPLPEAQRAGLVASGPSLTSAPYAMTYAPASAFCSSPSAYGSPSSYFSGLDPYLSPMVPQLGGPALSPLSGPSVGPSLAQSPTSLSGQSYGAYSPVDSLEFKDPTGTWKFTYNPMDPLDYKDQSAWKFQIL
Method in brief: as §1

ETV1 = ETV1 (Homo sapiens, UniProt P50549 1-477); conditions: protein: recombinant; tags: N-terminal GST; dsDNA, one strand shown
ETV1, sequence (P50549 whole entry): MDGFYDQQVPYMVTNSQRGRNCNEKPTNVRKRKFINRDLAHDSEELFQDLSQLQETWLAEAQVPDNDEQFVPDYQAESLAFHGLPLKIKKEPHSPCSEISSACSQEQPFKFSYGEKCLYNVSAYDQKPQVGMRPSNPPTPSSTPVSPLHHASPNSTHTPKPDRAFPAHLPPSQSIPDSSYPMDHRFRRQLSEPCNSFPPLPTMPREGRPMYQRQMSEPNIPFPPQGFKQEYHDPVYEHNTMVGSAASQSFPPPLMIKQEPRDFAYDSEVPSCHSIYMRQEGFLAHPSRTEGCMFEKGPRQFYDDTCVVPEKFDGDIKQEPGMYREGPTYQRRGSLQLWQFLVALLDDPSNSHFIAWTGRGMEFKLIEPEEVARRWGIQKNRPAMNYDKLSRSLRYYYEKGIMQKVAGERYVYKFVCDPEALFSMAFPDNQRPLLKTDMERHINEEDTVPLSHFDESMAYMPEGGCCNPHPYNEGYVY
Method in brief: as §1

ERF = target: T6, ERF (Homo sapiens, UniProt P50548 1-548); conditions: protein: recombinant; tags: N-terminal GST; dsDNA, one strand shown
T6 sequence: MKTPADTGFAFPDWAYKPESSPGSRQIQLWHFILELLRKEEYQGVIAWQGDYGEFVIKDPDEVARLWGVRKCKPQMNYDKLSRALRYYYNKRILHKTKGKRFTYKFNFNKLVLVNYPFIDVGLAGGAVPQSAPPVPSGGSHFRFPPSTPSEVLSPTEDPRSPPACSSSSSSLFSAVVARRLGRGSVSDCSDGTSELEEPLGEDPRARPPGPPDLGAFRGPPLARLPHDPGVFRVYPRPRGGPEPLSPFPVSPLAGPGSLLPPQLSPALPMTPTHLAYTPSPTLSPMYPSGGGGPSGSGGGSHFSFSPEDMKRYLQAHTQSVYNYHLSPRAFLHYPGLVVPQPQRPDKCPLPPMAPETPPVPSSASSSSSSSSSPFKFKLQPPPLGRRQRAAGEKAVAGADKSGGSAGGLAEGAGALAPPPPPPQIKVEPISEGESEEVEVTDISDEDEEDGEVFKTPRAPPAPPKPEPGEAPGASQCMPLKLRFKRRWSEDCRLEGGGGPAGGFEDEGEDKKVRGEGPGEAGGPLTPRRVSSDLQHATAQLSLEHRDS
Method in brief: as §1

ETV3L = target: T7, ETV3L (Homo sapiens, UniProt Q6ZN32 1-361); conditions: protein: recombinant; tags: N-terminal GST; dsDNA, one strand shown
T7 sequence: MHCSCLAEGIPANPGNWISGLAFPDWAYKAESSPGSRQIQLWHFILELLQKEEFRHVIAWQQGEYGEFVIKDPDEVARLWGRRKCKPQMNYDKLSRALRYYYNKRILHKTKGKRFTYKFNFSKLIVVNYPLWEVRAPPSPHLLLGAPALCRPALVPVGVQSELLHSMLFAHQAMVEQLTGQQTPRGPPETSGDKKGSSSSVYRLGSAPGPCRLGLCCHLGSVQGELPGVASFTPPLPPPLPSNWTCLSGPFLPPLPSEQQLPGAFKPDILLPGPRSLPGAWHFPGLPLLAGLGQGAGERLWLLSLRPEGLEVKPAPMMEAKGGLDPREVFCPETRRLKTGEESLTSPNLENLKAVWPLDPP
Method in brief: as §1

ETS2 = target: T8, ETS2 (Homo sapiens, UniProt P15036 1-469); conditions: protein: recombinant; tags: N-terminal GST; dsDNA, one strand shown
T8 sequence: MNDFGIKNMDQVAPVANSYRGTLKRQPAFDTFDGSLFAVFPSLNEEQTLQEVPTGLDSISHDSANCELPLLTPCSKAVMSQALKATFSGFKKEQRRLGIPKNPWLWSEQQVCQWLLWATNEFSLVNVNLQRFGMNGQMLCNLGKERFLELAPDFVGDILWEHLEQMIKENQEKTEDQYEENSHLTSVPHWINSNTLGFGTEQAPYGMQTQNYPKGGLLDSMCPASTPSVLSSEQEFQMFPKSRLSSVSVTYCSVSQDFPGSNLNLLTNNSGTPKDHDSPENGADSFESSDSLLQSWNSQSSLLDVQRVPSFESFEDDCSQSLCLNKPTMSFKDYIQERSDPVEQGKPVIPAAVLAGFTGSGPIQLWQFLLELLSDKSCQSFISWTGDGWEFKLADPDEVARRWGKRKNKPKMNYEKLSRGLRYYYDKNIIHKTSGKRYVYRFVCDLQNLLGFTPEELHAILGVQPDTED
Method in brief: as §1

SPDEF = target: T9, SPDEF (Homo sapiens, UniProt O95238 1-335); conditions: protein: recombinant; tags: N-terminal GST; dsDNA, one strand shown
T9 sequence: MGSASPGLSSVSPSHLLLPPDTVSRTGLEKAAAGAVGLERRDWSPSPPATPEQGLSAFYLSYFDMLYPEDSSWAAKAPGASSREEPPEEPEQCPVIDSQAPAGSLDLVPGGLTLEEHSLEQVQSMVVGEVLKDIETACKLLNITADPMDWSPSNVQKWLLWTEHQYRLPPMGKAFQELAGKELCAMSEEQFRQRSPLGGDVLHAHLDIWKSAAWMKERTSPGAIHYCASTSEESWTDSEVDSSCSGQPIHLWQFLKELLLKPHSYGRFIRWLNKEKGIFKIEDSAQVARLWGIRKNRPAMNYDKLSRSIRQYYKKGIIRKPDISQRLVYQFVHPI
Method in brief: as §1

ETV7 = target: T10, ETV7 (Homo sapiens, UniProt Q9Y603 1-341); conditions: protein: recombinant; tags: N-terminal GST; dsDNA, one strand shown
T10 sequence: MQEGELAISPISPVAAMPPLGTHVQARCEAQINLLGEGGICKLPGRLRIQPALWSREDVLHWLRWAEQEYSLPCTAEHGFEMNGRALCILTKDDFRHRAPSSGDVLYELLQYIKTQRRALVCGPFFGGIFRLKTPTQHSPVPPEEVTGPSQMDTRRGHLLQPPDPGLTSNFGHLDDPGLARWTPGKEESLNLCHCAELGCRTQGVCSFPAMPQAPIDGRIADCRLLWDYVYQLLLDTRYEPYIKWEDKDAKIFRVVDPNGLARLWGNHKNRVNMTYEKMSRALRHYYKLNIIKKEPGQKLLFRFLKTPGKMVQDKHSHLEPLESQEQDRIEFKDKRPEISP
Method in brief: as §1

ELF5 = target: T11, ELF5 (Homo sapiens, UniProt Q9UKW6-2 1-255); conditions: protein: recombinant; tags: N-terminal GST; dsDNA, one strand shown
T11 sequence: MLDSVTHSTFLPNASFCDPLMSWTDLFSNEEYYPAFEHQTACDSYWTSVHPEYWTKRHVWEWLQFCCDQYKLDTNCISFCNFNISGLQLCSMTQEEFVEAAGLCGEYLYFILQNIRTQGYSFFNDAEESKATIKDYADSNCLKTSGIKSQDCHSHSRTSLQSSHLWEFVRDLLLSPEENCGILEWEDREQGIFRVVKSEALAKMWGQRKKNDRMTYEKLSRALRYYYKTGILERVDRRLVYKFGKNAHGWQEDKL
Method in brief: as §1

ETV3 = target: T12, ETV3 (Homo sapiens, UniProt P41162-2 1-143); conditions: protein: recombinant; tags: N-terminal GST; dsDNA, one strand shown
T12 sequence: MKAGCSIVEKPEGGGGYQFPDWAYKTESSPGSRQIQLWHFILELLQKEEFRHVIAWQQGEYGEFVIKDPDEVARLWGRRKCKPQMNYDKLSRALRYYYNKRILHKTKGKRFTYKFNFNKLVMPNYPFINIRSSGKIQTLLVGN
Method in brief: as §1

ETV6 = ETV6 (Homo sapiens, UniProt P41212 1-452); conditions: protein: recombinant; tags: N-terminal GST; dsDNA, one strand shown
ETV6, sequence (P41212 whole entry): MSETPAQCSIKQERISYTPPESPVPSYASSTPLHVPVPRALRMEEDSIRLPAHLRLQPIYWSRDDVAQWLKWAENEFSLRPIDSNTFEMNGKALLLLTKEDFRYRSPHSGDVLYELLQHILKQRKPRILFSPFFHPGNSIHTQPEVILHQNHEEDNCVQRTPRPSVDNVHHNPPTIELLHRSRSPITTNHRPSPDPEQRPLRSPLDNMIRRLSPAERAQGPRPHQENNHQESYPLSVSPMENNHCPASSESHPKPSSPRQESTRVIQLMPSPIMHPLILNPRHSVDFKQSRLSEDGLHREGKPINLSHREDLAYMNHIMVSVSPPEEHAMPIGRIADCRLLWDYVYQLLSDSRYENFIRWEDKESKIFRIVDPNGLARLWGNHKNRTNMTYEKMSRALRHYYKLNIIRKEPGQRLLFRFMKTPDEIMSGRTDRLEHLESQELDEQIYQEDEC
Method in brief: as §1

## CTTAAC
FEV
  binding signal: 1.27 fold enrichment (6-mer frequency, TF over GST control)
ETV5
  binding signal: 1.26 fold enrichment (6-mer frequency, TF over GST control)
HSF1
  binding signal: 1.72 fold enrichment (6-mer frequency, TF over GST control)
SPIC
  binding signal: 1.18 fold enrichment (6-mer frequency, TF over GST control)
ELF4
  binding signal: 1.28 fold enrichment (6-mer frequency, TF over GST control)
ELK4
  binding signal: 1.34 fold enrichment (6-mer frequency, TF over GST control)
ETV2
  binding signal: 1.25 fold enrichment (6-mer frequency, TF over GST control)
ELF3
  binding signal: 1.36 fold enrichment (6-mer frequency, TF over GST control)
CRX
  binding signal: 2.4 fold enrichment (6-mer frequency, TF over GST control)
ETV1
  binding signal: 1.14 fold enrichment (6-mer frequency, TF over GST control)
ERF
  binding signal: 1.3 fold enrichment (6-mer frequency, TF over GST control)
ETV3L
  binding signal: 1.22 fold enrichment (6-mer frequency, TF over GST control)
ETS2
  binding signal: 1.3 fold enrichment (6-mer frequency, TF over GST control)
SPDEF
  binding signal: 1.36 fold enrichment (6-mer frequency, TF over GST control)
ETV7
  binding signal: 1.29 fold enrichment (6-mer frequency, TF over GST control)
ELF5
  binding signal: 1.31 fold enrichment (6-mer frequency, TF over GST control)
ETV3
  binding signal: 1.3 fold enrichment (6-mer frequency, TF over GST control)
ETV6
  binding signal: 1.29 fold enrichment (6-mer frequency, TF over GST control)
